Test results from PubChem BioAssay.
The source made the active and inactive calls.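 Rule for the calls, unless noted: active = normalized viability below 100% at a tested concentration; inactive = the rest.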

What was measured:
[1] = viability loss with induced miR-34 in A549 – imaging, A549 dox-inducible miR-34, nuclei and caspase counts, primary screen (AID 1347080;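 active = compounds whose cell count with miR-34 switched on is under 0.7 times the count with it off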); settings: A549 miR-34 inducible, Hoechst nuclei count, 48 h
[2] = MELAS cybrid and Rieske KO viability enhancers – cell-based, MELAS cybrids, Rieske KO mouse fibroblasts, CellTiter-Glo, primary screen (AID 1508586;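 active = mean z-score across replicates of 1.96 or higher in either the MELAS or the Rieske mutant cell line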;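 note: z relative to plate mean and SD of compound and empty wells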); settings: low glucose
[3] = drug combination growth inhibition, ovarian cancer – cell-based, oncology-focused library, rucaparib conditional, profiling panel (AID 1508598); settings: patient-derived ovarian cancer cells, CellTiter-Glo viability, 144 h, stronger effect = lower value
[4] = stronger effect = lower value, cell number ratio, induced over uninduced
[5] = measured here: relative caspase fold change +Dox/-Dox
[6] = measured here: total cells with miR-34 induction, stronger effect = lower value
[7] = measured here: total cells without miR-34 induction
[8] = MELAS cybrid survival, CellTiter-Glo 48 h, stronger effect = higher value
[9] = Rieske KO mouse fibroblast survival, CellTiter-Glo 72 h
[10] = at 0.000305 µM, OCI-C5x cells, with rucaparib 10 µM, 100% = cells with rucaparib alone
[11] = at 0.000305 µM, OCI-C5x cells, without rucaparib
[12] = at 0.000305 µM, OCI-P5x cells, with rucaparib 20 µM, 100% = cells with rucaparib alone
[13] = at 0.000305 µM, OCI-P5x cells, without rucaparib
[14] = at 0.00122 µM, OCI-C5x cells, with rucaparib 10 µM, 100% = cells with rucaparib alone
[15] = at 0.00122 µM, OCI-C5x cells, without rucaparib
[16] = at 0.00122 µM, OCI-P5x cells, with rucaparib 20 µM, 100% = cells with rucaparib alone
[17] = at 0.00122 µM, OCI-P5x cells, without rucaparib
[18] = at 0.00488 µM, OCI-C5x cells, with rucaparib 10 µM, 100% = cells with rucaparib alone
[19] = at 0.00488 µM, OCI-C5x cells, without rucaparib
[20] = at 0.00488 µM, OCI-P5x cells, with rucaparib 20 µM, 100% = cells with rucaparib alone
[21] = at 0.00488 µM, OCI-P5x cells, without rucaparib
[22] = at 0.0195 µM, OCI-C5x cells, with rucaparib 10 µM, 100% = cells with rucaparib alone
[23] = at 0.0195 µM, OCI-C5x cells, without rucaparib
[24] = at 0.0195 µM, OCI-P5x cells, with rucaparib 20 µM, 100% = cells with rucaparib alone
[25] = at 0.0195 µM, OCI-P5x cells, without rucaparib
[26] = at 0.0781 µM, OCI-C5x cells, with rucaparib 10 µM, 100% = cells with rucaparib alone
[27] = at 0.0781 µM, OCI-C5x cells, without rucaparib
[28] = at 0.0781 µM, OCI-P5x cells, with rucaparib 20 µM, 100% = cells with rucaparib alone
[29] = at 0.0781 µM, OCI-P5x cells, without rucaparib
[30] = at 0.313 µM, OCI-C5x cells, with rucaparib 10 µM, 100% = cells with rucaparib alone
[31] = at 0.313 µM, OCI-C5x cells, without rucaparib
[32] = at 0.313 µM, OCI-P5x cells, with rucaparib 20 µM, 100% = cells with rucaparib alone
[33] = at 0.313 µM, OCI-P5x cells, without rucaparib
[34] = at 1.25 µM, OCI-C5x cells, with rucaparib 10 µM, 100% = cells with rucaparib alone
[35] = at 1.25 µM, OCI-C5x cells, without rucaparib
[36] = at 1.25 µM, OCI-P5x cells, with rucaparib 20 µM, 100% = cells with rucaparib alone
[37] = at 1.25 µM, OCI-P5x cells, without rucaparib
[38] = at 5 µM, OCI-C5x cells, with rucaparib 10 µM, 100% = cells with rucaparib alone
[39] = at 5 µM, OCI-C5x cells, without rucaparib
[40] = at 5 µM, OCI-P5x cells, with rucaparib 20 µM, 100% = cells with rucaparib alone
[41] = at 5 µM, OCI-P5x cells, without rucaparib

OCCn1cc(-c2ccc3c(c2)CCC3=NO)c(-c2ccncc2)n1
active: viability [3, 12] 91.8% | viability [3, 13] 92.8% | viability [3, 17] 92.9% | viability [3, 19] 92.1% | viability [3, 28] 99% | viability [3, 32] 95.5% | viability [3, 33] 93.7% | viability [3, 36] 90.7% | viability [3, 37] 96.5% | viability [3, 40] 88.8% | viability [3, 41] 98%
0.407: z-score [2, 9]
7730: cell count [1, 7]
inactive: fold change [1, 4] 1.01 | z-score [2, 8] -0.459 | viability [3, 10] 116% | viability [3, 11] 107% | viability [3, 14] 114% | viability [3, 15] 113% | viability [3, 16] 103% | viability [3, 18] 120% | viability [3, 20] 103% | viability [3, 21] 101% | viability [3, 22] 116% | viability [3, 23] 121% | viability [3, 24] 102% | viability [3, 25] 101% | viability [3, 26] 115% | viability [3, 27] 122% | viability [3, 29] 103% | viability [3, 30] 118% | viability [3, 31] 125% | viability [3, 34] 118% | viability [3, 35] 131% | viability [3, 38] 124% | viability [3, 39] 137%
0.852: fold change [1, 5]
7830: cell count [1, 6]

CC1(C)CCC[C@@]2(C)[C@H]3CC(=O)O[C@]3(C)CC[C@@H]12
inactive: fold change [1, 4] 0.913 | z-score [2, 8] -0.354
1.06: z-score [2, 9]
0.659: fold change [1, 5]
10200: cell count [1, 7]
9360: cell count [1, 6]

CN(C)CCOc1ccc(-c2nc(-c3ccc4c(c3)CCC4=NO)c(-c3ccncc3)[nH]2)cc1
7200: cell count [1, 7]
inactive: fold change [1, 4] 0.921 | z-score [2, 8] -0.178 | viability [3, 10] 124% | viability [3, 11] 144% | viability [3, 14] 121% | viability [3, 15] 132% | viability [3, 18] 121% | viability [3, 19] 153% | viability [3, 22] 109% | viability [3, 23] 138% | viability [3, 26] 125% | viability [3, 27] 133% | viability [3, 29] 111% | viability [3, 30] 119% | viability [3, 31] 140% | viability [3, 33] 114% | viability [3, 34] 120% | viability [3, 35] 153% | viability [3, 37] 108% | viability [3, 38] 136% | viability [3, 39] 187% | viability [3, 41] 102%
0.963: z-score [2, 9]
1.04: fold change [1, 5]
6630: cell count [1, 6]
active: viability [3, 12] 72.5% | viability [3, 13] 88.8% | viability [3, 16] 70.7% | viability [3, 17] 68.7% | viability [3, 20] 70.2% | viability [3, 21] 74.7% | viability [3, 24] 69.4% | viability [3, 25] 73.6% | viability [3, 28] 83.1% | viability [3, 32] 85.3% | viability [3, 36] 78.5% | viability [3, 40] 1.04%

CCc1cnn2c(NCc3ccc[n+]([O-])c3)cc(N3CCCCC3CCO)nc12 (centres undefined)
1550: cell count [1, 7]
0.956: fold change [1, 5]
1750: cell count [1, 6]
-3.25: z-score [2, 9]
inactive: fold change [1, 4] 1.13 | z-score [2, 8] 1.14

CCNC(=O)c1noc(-c2cc(Cl)c(O)cc2O)c1-c1ccc(OC)cc1
0.496: fold change [1, 5]
active: z-score [2, 8] 2.58 | viability [3, 13] 98% | viability [3, 24] 33.1% | viability [3, 25] 82.6% | viability [3, 26] 73.6% | viability [3, 27] 39.7% | viability [3, 28] 17.1% | viability [3, 29] 9.14% | viability [3, 30] 39% | viability [3, 31] 22.6% | viability [3, 32] 12% | viability [3, 33] 7.17% | viability [3, 34] 9.37% | viability [3, 35] 6.36% | viability [3, 36] 4.69% | viability [3, 37] 4.76% | viability [3, 38] 8.73% | viability [3, 39] 6.88% | viability [3, 40] 4.38% | viability [3, 41] 3.37%
2390: cell count [1, 6]
-1.9: z-score [2, 9]
inactive: fold change [1, 4] 0.987 | viability [3, 10] 129% | viability [3, 11] 113% | viability [3, 12] 105% | viability [3, 14] 120% | viability [3, 15] 120% | viability [3, 16] 101% | viability [3, 17] 102% | viability [3, 18] 138% | viability [3, 19] 120% | viability [3, 20] 100% | viability [3, 21] 101% | viability [3, 22] 181% | viability [3, 23] 140%
2420: cell count [1, 7]

Cc1cc([N+](=O)[O-])ccc1NS(=O)(=O)c1cc(Cl)ccc1Cl
-3.52: z-score [2, 9]
0.518: fold change [1, 5]
3670: cell count [1, 6]
3730: cell count [1, 7]
inactive: fold change [1, 4] 0.984 | z-score [2, 8] -0.622 | viability [3, 10] 116% | viability [3, 11] 110% | viability [3, 14] 122% | viability [3, 15] 118% | viability [3, 18] 120% | viability [3, 19] 111% | viability [3, 22] 118% | viability [3, 23] 110% | viability [3, 26] 122% | viability [3, 27] 121% | viability [3, 29] 101% | viability [3, 30] 109% | viability [3, 31] 115% | viability [3, 32] 101% | viability [3, 34] 102% | viability [3, 35] 123%
active: viability [3, 12] 74.5% | viability [3, 13] 83.8% | viability [3, 16] 65.9% | viability [3, 17] 73.5% | viability [3, 20] 62.7% | viability [3, 21] 74.6% | viability [3, 24] 65.1% | viability [3, 25] 76.4% | viability [3, 28] 99.2% | viability [3, 33] 99.3% | viability [3, 36] 96.3% | viability [3, 37] 89.4% | viability [3, 38] 99.8% | viability [3, 39] 87% | viability [3, 40] 91.1% | viability [3, 41] 70.2%
